Data reported in PubChem BioAssay AID1259374 (The Scripps Research Institute Molecular Screening Center, 2018).
The whole screen tested about 650,000 compounds, of which about 5,900 (0.91%) were called active. The sample holds actives, similar compounds and a random draw of the others, so the mix is not that of the screen. Values without a mark were called inactive. Rule as the data show it: active = inhibition above about 50%; inactive = the rest.

These compounds were tested against Microphthalmia-associated transcription factor (Homo sapiens) (UniProt O75030) (assay: MITF inhibitors, primary screen, biochemical, AlphaScreen, human (AID 1259374;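 also: 0% = vehicle wells with protein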)). Settings: AlphaScreen MITF homodimerization, bead proximity signal; at 2.6 µM; hits give high values.
Chain of Microphthalmia-associated transcription factor (Homo sapiens) (O75030 whole entry, looked up): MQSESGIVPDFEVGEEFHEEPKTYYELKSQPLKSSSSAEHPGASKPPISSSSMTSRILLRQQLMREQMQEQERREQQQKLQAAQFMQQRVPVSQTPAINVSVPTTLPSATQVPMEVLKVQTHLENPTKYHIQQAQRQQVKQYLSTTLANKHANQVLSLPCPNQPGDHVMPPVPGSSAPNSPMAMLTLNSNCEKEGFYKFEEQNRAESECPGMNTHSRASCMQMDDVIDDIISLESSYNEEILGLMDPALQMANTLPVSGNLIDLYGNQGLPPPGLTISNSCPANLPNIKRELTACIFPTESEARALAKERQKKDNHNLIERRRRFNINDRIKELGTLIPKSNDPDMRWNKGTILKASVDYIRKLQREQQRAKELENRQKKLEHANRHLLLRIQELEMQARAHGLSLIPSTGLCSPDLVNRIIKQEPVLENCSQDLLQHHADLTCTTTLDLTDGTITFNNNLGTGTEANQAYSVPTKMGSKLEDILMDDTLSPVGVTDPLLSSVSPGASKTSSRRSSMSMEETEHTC

Row | Structure (SMILES) | inhibition
1 | COc1ccc2c(c1)CC(C(=O)Nc1ccc(-c3cn[nH]c3)cc1O[C@H]1CCOC1)CO2 (some centres not stated) | 16.3%
2 | Cc1cc(S(=O)(=O)NC2CCCC2)ccc1-n1cnnn1 | -4.47%
3 | CC(C)N1CCC(N2CCN(Cc3cc(F)ccc3F)CC2CCO)CC1 (configuration not stated) | 5.34%
4 | COCCCN1C(=O)c2cccc3c(C(=O)c4ccccc4)ccc(c23)C1=O | 64.3% (active)
5 | O=C(NCCc1ccccc1)c1c[nH]c2ccc(S(=O)(=O)N3CCc4ccccc43)cc2c1=O | 5.29%
6 | Cc1ccc(N2C(=O)CN(S(C)(=O)=O)CC2(C)C(=O)NC2CCCC2)cc1C (configuration not stated) | -2.11%
7 | O=S(=O)(/C=C/c1ccccc1)N1CCN(CCc2ccncc2)CC1 | 3.78%
8 | CC(C)c1c(O)nc(SCC(=O)NC(C)(C)C)[nH]c1=O | 9.94%
9 | Cc1ccc2nc3sc(C(=O)N4CC(=O)Nc5ccccc54)c(N)c3cc2c1 | -4.39%
10 | Cc1ccc(C(C)C)c(OCC#CCN2CCNCC2)c1 | 77.2% (active)
11 | O=C(CCN1C(=O)C2CCCCC2C1=O)N1CCc2c(nc(N3CCCC3)[nH]c2=O)C1 (configuration not stated) | -0.41%
12 | CC(C)(C)NCC(=O)Nc1c2c(nc3ccccc13)N(Cc1ccccc1)CC2 | 63.8% (active)
13 | Cc1ccc(N(C2C=CS(=O)(=O)C2)S(=O)(=O)c2ccc(Br)cc2)cc1 (configuration not stated) | 19.4%
14 | CC1CN(CCOc2ccc(Cl)c3ccccc23)CC(C)O1 (configuration not stated) | 27.1%
15 | COc1ccc(Br)cc1CN1CCN(C(C)=O)CC1 | 2.27%
16 | CCC(C)NCCOCCOc1cc(C)cc(C)c1C (configuration not stated) | 70.4% (active)
17 | Cc1cc(OCCN2CCOCC2)nc(N2CCOCC2)n1 | 5.58%
18 | COc1ccccc1C(=O)NCC(c1ccc2c(c1)CCCN2C)N1CCOCC1 (configuration not stated) | -1.79%
19 | Cc1ccc(NC(=O)Nc2nnc(CC(=O)Nc3ccccc3C)s2)cc1C | 17.1%
20 | O=C(CNCCC1=CCCCC1)Nc1ccc(N2CCCC2)cc1 | 10.5%
21 | C=CCn1c(SCC(=O)Nc2nc3ccccc3s2)nc(O)cc1=O | 67% (active)

Row | Structure (SMILES) | inhibition
22 | CCOC(=O)CSc1ccc(C(=O)N2CCN(Cc3ccc(OC)c(OC)c3OC)CC2)cc1[N+](=O)[O-] | -5.49%
23 | COc1ccc(OC)c(CN2CCC(C(=O)NCC(C)C)CC2)c1 | 10.5%
24 | COc1ccc(C(=O)N2CCN(Cc3cccc(OC)c3)CC2)cc1 | 45.7%
25 | Cc1nc(NC(=O)c2cc(Br)ccc2Cl)sc1C | 53.2% (active)
26 | O=C(Nc1ccc2nsnc2c1NC(=O)c1ccc2nsnc2c1)c1ccc2nsnc2c1 | 1.05%
27 | Nc1c(C(=O)Nc2ccccc2)nnn1Cc1ccc(F)cc1 | 3.54%
28 | Cc1ccc(OCCCNCCN)c(Br)c1 | 5.41%
29 | COc1cc(Nc2nc(-c3ccc(OC)c(OC)c3)nc3ccccc23)cc(OC)c1 | -23%
30 | CCOC(=O)/C(C#N)=C/c1ccccc1OC | -4.17%
31 | c1ccc(CN2CCC(Nc3nc(NCc4ccc5c(c4)OCO5)nc4c3ncn4C3CCCCC3)CC2)cc1 | 16.3%
32 | N#C/C(=C/c1ccc(S(=O)(=O)c2ccc(Cl)cc2)cc1)c1nc2ccccc2[nH]1 | -16.9%
33 | C[C@@H](OCc1ccccc1)[C@@H]1NC(=O)[C@H]2CN(Cc3ccc4ncccc4c3)CCN2C1=O | 15.9%
34 | COc1ccc(/C=C/c2cc[n+](C)cc2)c(OC)c1 | -10.4%
35 | COc1ccc(-c2ncc(C)c(NC3CCN(Cc4ccccc4)CC3)n2)cc1 | 9.68%
36 | COc1cccc(CN2CCN(C/C=C/c3ccccc3)CC2)c1OC | 63.1% (active)
37 | COc1ccccc1NC(=O)c1ccc(N2CC3CC(C2)c2cccc(=O)n2C3)c(NC(=O)c2cccnc2)c1 (configuration not stated) | -6.03%
38 | Cc1cc(C)nc(NC(=O)c2ccccc2Br)c1 | -3%
39 | N/C(=N\OC(=O)c1cccc(F)c1)c1ccc(Cl)cc1 | 17.5%
40 | NC(=O)c1c(/N=C/c2ccc([N+](=O)[O-])cc2)sc2c1CCCC2 | 7.76%
41 | COc1ccc(C(=O)CCNC(Cc2cnc[nH]2)C(=O)O)cc1 (configuration not stated) | 34.2%
42 | Cc1ccc(C)c(NC(=O)CN(Cc2ccccc2)S(=O)(=O)c2ccc(Br)cc2)c1 | -9.84%

Row | Structure (SMILES) | inhibition
43 | Cc1ccc(OCCOCCN2CCN(C)CC2)c(Br)c1 | 42.5%
44 | c1ccc(CC2CCN(c3nc4ccccc4n4cnnc34)CC2)cc1 | -0.95%
45 | O=C(c1ccc(C(=O)N2CCN(Cc3ccccc3)CC2)cc1)N1CCN(Cc2ccccc2)CC1 | 6.34%
46 | Cc1cccc(CN2CCC(N3CCN(C(=O)c4cccs4)CC3)CCC2=O)c1 (configuration not stated) | -6.77%
47 | c1ccc(-c2cc(NCCCn3ccnc3)nc(-c3ccccn3)n2)nc1 | 115% (active)
48 | CCN(CC)CCN1CCN(c2ncc(-c3ccccc3)n3ccnc23)CC1 | 8.61%
49 | O=S(=O)(c1ccc(-c2csc(N3N=C(c4cccs4)CC3c3ccc(F)cc3)n2)cc1)N1CCCCC1 (configuration not stated) | 12%
50 | COc1ccc(C2C(C(C)=O)=C(C)N=C3SCC(=O)N32)c(OC)c1 (configuration not stated) | 63.8% (active)
51 | Oc1c(C(c2cccnc2)N2CCOCC2)ccc2cccnc12 (configuration not stated) | 73.7% (active)
52 | Oc1c(CN2CCCC2)cc(COCc2ccccc2)c2cccnc12 | 74.4% (active)
53 | Cc1nc(NC2CC2)cc(-c2ccc(F)cc2)n1 | 52.6% (active)
54 | CCN1C(=O)/C(=C\c2ccc(O)cc2)C(=O)NC1=S | 3.62%
55 | Cc1nn(C)c(C)c1-c1cc(C(=O)NCCO)ccn1 | 8.26%
56 | O=C(COc1ccc(Cl)cc1Cl)Nc1cccc(Br)c1 | -1.08%
57 | Cc1ccc(SCC(=O)NCc2nc(-c3ccc(C)cc3)no2)cc1 | -3.11%
58 | Cc1cccc(OCc2nc(C#N)c(NCCCN(C)C)o2)c1 | -13.4%
59 | CC1CCc2sc(NC(=O)c3ccccc3[N+](=O)[O-])c(C#N)c2C1 (configuration not stated) | 11.5%
60 | CC(c1ccccn1)N(CCN(C)C)C(=S)Nc1ccccc1F (configuration not stated) | 58% (active)
61 | CC[C@@H]1NC(=O)[C@H]2CN(C(=O)c3cccs3)CCN2C1=O | 14.5%
62 | COc1ccc(NC(=O)C2(N(C)C(=O)Cn3nnnc3N)CCCCC2)cc1 | 5.13%
